Consider ten compounds from ChEMBL document CHEMBL3988442, “University of Dundee, Small-Polar-MMV Screening Library” (2021).

Each structure is given as a SMILES string. For part of these data: Measured potencies and affinities stand elsewhere.

Holding throughout (set-up): scale not given: direction of the effect not stated beside the values
Experiment [1] addresses Protein translocase subunit SecA (Escherichia coli (strain K12)) (UniProt P10408). Briefly: Assay to Identify E. coli SecA ATPase Inhibitors. It is filed as functional. The following applies: 30 µM.
For experiment [2], the target named is T1, Ubiquitin-activating enzyme e1, putative (Leishmania donovani (strain BPK282A1)) (UniProt E9BSI1).
T1 sequence (whole entry): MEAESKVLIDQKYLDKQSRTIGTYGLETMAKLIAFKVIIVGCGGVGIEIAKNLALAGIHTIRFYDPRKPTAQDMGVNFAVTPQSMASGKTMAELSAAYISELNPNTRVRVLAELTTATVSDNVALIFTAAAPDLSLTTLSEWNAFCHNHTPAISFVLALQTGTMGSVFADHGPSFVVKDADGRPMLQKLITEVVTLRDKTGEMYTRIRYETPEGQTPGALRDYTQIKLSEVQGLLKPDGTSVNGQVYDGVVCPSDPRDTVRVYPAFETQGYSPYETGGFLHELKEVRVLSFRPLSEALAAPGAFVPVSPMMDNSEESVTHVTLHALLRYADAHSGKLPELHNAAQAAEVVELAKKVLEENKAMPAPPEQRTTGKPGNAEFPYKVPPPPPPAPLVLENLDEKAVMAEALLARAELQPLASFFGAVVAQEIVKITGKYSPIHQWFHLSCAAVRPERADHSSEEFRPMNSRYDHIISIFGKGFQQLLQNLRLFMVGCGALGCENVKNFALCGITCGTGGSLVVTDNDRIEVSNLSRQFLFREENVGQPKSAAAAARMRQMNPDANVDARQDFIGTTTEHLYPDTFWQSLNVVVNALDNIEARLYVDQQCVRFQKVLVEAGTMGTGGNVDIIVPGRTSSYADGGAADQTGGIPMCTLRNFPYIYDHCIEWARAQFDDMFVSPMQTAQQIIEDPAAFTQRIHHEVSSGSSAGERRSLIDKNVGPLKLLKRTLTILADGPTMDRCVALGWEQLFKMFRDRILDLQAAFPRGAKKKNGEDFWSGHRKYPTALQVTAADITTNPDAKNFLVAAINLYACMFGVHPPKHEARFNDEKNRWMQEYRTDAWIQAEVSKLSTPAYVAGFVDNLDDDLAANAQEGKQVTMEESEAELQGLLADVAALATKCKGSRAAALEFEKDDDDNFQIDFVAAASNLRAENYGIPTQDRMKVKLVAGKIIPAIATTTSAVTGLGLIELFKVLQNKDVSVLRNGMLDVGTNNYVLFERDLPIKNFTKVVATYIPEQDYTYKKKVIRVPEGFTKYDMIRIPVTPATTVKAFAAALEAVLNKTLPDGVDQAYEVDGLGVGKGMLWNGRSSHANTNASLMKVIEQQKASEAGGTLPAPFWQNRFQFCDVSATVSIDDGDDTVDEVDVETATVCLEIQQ
Briefly: Leishmania donovani Ubiquitin Activating Enzyme (LdE1). It is filed as functional. The following applies: 30 µM.

For experiment [3], the target named is AMP-activated protein kinase, AMPK (Homo sapiens) (UniProt P54646+O43741+P54619+Q9UGJ0+Q9Y478+Q13131+Q9UGI9). The experiment is described as follows: AMP-dependent Kinase enzyme assay. An in vitro enzyme assay that detects ADP turnover that is directly proportional to AMPK activity. This uses naive AMPK that is activated during the assay with MK-8722. It is filed as functional. The following applies: 30 µM.

Experiment [4] concerns the target Sialic acid-binding Ig-like lectin 9 (Homo sapiens) (UniProt Q9Y336). Briefly: Hs-Siglec9 ALPHAscreen SOP 20170721. The following applies: 10 µM. Background: Alpha assays give light when donor and acceptor beads are brought close together.
A further experiment has as its system Trypanosoma cruzi. The experiment is described as follows: Trypanosoma cruzi phosphomannomutase and mannose-1-phosphate guanylyltransferase assay. The following applies: 10 µM. Type of experiment: functional.
Experiment [5] has as its target T2, Arginase-2, mitochondrial (Homo sapiens) (UniProt P78540).
T2 sequence (whole entry): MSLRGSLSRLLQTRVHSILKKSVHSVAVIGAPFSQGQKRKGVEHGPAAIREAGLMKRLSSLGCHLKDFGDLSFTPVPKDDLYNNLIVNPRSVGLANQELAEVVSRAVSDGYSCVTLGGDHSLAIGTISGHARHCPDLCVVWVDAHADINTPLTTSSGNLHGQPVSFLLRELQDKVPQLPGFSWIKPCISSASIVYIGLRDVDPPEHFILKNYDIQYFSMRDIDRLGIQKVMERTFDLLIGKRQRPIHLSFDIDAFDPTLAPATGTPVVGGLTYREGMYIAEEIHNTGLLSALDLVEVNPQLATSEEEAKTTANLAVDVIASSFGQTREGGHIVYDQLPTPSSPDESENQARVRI
The experiment is described as follows: in vitro enzyme assay to detect the production of urea directly proportional to the activity of Arginase II. Note: in the data most compounds retested in dose-response had high values. The following applies: 33.3 µM. Type of experiment: functional.

Experiment [6] concerns the target T3, Proteasome subunit beta (Trypanosoma cruzi) (UniProt O96673).
T3 sequence (whole entry): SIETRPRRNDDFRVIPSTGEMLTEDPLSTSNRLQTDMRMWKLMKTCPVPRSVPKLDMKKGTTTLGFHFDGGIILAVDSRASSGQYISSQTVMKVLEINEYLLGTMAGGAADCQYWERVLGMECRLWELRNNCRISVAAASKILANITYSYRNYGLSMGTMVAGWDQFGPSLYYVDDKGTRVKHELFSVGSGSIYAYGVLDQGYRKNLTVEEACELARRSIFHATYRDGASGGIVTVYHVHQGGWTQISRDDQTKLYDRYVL
The experiment is described as follows: Trypanosoma cruzi proteasome chymotrypsin-like activity (TcProtChymo) assay. Note: in the data most compounds retested in dose-response had high values. Type of experiment: functional. The following applies: 9.37 µM.

A further experiment is filed under the species Homo sapiens. Briefly: To identify inhibition of the IFN signalling (Jak-Stat) pathway via expression of an eGFP reporter gene under the control of an IFN-stimulated response element (ISRE) containing MxA promoter. Type of experiment: functional. The following applies: 30 µM. Background: In a reporter assay the amount or activity of a reporter protein is the signal.

Experiment [7] deals with T4, Tyrosyl-tRNA synthetase, putative (Trypanosoma cruzi (strain CL Brener)) (UniProt Q4DSP6).
T4 sequence (whole entry): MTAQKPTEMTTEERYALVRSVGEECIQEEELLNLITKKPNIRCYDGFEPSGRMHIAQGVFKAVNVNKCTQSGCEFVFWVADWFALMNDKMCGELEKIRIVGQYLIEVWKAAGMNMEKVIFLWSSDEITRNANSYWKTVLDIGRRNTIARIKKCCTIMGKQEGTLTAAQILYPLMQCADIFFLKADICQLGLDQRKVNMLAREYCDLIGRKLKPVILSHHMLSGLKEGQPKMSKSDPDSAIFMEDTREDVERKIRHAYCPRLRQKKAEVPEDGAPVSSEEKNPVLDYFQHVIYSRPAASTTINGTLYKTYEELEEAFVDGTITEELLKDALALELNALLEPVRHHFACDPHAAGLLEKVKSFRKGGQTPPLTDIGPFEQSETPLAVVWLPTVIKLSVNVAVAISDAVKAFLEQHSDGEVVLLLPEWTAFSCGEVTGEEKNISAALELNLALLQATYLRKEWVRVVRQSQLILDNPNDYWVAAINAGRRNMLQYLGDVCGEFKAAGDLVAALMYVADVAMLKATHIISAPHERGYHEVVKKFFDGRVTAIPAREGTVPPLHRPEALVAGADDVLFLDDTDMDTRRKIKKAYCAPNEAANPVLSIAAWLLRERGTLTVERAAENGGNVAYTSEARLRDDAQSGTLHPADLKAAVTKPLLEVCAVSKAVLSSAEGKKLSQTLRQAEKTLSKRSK
Briefly: Trypanosoma cruzi tyrosyl tRNA synthetase (TcYRS) _High Tyrosine SOP. Note: in the data most compounds retested in dose-response had high values. Type of experiment: functional. The following applies: 30 µM.

Experiment [8] addresses T4, Tyrosyl-tRNA synthetase, putative (Trypanosoma cruzi (strain CL Brener)). Briefly: Trypanosoma cruzi tyrosyl tRNA synthetase (TcYRS) SOP. It is filed as functional. The following applies: 30 µM.
The target of experiment [9] is Chromo domain-containing protein 1 (Saccharomyces cerevisiae (strain ATCC 204508 / S288c) (Baker's yeast)) (UniProt P32657). Briefly: ScCHD-1 Enzyme Inhibition Assay. Note: in the data most compounds retested in dose-response had high values. Type of experiment: functional. The following applies: 30 µM.
Chromo domain-containing protein 1 (Saccharomyces cerevisiae (strain ATCC 204508 / S288c) (Baker's yeast)), sequence (P32657 whole entry, the tested form may be a part): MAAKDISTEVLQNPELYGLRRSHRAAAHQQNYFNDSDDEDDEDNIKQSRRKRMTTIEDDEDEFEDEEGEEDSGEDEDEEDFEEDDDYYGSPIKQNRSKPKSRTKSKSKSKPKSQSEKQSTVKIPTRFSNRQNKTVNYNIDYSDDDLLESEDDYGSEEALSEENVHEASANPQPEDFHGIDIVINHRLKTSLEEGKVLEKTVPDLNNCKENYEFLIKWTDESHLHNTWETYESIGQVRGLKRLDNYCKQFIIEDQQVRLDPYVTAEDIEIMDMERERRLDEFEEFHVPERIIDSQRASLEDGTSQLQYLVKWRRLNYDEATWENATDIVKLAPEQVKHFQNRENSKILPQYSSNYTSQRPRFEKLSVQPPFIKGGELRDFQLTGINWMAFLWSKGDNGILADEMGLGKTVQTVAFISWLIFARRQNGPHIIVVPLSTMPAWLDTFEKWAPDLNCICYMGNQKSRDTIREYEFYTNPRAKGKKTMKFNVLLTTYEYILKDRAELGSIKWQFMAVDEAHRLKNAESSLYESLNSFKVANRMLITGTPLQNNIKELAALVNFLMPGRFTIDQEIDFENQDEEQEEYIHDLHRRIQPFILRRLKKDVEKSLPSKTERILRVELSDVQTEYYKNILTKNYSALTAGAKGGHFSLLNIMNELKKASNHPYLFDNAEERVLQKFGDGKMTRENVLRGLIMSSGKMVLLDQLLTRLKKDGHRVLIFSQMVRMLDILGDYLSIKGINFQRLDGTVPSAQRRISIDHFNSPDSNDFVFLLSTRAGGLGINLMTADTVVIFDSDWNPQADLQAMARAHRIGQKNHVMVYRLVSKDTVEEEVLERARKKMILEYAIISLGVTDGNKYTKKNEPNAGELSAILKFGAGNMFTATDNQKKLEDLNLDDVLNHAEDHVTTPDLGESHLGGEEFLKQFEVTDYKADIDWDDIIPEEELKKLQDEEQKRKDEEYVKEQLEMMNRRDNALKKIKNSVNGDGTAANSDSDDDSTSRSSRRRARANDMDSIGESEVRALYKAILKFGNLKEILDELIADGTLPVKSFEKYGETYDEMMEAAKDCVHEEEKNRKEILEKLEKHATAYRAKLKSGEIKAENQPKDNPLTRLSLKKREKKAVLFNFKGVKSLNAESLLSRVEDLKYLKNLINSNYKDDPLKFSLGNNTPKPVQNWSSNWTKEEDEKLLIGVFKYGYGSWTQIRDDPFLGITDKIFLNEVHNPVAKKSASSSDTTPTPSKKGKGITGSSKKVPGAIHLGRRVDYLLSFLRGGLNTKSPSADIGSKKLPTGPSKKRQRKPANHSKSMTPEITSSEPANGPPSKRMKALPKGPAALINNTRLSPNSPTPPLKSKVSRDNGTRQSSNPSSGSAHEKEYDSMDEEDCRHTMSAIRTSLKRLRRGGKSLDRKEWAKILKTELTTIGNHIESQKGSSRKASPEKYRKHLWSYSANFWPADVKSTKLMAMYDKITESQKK

Protein translocase subunit SecA (Escherichia coli (strain K12)), sequence (P10408 whole entry): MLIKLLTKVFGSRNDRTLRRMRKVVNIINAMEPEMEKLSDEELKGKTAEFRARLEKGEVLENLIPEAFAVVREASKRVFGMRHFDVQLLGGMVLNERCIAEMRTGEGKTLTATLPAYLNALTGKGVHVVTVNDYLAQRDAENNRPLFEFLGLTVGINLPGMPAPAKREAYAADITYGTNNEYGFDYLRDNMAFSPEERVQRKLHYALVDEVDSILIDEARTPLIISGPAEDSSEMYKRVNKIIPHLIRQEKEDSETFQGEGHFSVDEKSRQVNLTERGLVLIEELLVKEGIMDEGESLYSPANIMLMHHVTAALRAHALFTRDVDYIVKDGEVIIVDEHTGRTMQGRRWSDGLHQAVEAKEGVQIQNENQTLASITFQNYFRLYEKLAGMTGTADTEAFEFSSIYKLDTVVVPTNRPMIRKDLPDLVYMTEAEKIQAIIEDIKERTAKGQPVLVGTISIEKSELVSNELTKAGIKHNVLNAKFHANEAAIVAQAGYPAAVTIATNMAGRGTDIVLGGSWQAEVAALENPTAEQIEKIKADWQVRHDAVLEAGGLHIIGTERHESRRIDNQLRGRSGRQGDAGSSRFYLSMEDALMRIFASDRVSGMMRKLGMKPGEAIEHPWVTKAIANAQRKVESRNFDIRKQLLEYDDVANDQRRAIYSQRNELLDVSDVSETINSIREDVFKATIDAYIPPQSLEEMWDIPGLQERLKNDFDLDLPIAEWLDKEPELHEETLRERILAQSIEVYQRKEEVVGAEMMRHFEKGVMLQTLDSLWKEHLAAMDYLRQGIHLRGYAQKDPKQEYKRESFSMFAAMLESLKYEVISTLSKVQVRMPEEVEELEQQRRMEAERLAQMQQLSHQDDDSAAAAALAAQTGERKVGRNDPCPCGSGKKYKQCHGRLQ
Sialic acid-binding Ig-like lectin 9 (Homo sapiens), sequence (Q9Y336 whole entry): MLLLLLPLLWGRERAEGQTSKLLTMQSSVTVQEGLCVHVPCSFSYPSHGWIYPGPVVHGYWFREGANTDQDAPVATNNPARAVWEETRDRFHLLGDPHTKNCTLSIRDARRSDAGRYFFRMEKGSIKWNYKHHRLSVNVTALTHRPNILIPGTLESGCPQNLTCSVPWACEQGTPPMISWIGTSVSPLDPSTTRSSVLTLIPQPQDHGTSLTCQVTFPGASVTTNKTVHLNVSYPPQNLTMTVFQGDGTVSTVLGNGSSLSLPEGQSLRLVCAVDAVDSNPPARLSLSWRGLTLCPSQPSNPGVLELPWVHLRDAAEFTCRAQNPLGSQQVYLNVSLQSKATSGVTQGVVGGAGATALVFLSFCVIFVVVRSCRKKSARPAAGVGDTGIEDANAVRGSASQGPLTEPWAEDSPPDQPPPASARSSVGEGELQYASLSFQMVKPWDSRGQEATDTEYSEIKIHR

Regarding `Cn1ccc2ccnc(CC3CN(C(=O)C4CCC(F)(F)CC4)C3)c21`, the Percent Effect in [1] is -2.7%; in experiment [2], 6.76%; in experiment [3], 5.92%; in [4] it was 5.61%; with Trypanosoma cruzi, -0.395%; in experiment [5], -0.696%. In addition, the Percent Effect in experiment [6] was 9.05%; in the experiment listed under Homo sapiens, 1.45%; in experiment [7] it was 6.45%; in [8] it was 14.3%; in experiment [9] it was -12.4%.

On to `CN1CC(c2ccccc2)CC12CCN(C(=O)c1c(Cl)cnn1C)CC2` (configuration not stated), for which the Percent Effect is -3.22% in experiment [1]; 5.41% in experiment [2]; 9.49% in [4]; 8.05% in the experiment on Trypanosoma cruzi; 10.8% in experiment [5]; 10.3% in experiment [6]. Also, the Percent Effect in the experiment filed under Homo sapiens is -5.06%; in experiment [7], 5.85%; in experiment [8], 14.6%; in [9], -3.11%.

For `CCc1cc(C(=O)N2CCCC2c2nc(C)c(F)c(O)n2)on1` (configuration not stated), the Percent Effect in experiment [1] is 1.86%; in [2], 17.3%; in experiment [4] it was -9.03%; in the experiment with Trypanosoma cruzi, 0.197%; in experiment [5], -3.54%; in [6], 16.1%. For the same compound, the Percent Effect in the experiment listed under Homo sapiens was 26.2%; in experiment [7], 3.17%; in experiment [8], 10%; in experiment [9] it was -19.6%.

`Cc1ccc(CC(=O)N2Cc3nccn3CC(Cn3cccn3)C2)cc1` (configuration not stated): the Percent Effect in [1] was 0.712%; in experiment [2], 8.22%; in experiment [3] it was -7.73%; in experiment [4] it was 14.5%; in the experiment on Trypanosoma cruzi, 3.77%; in experiment [5] it was 2.79%. Moreover, the Percent Effect in [6] was 11.2%; in the experiment listed under Homo sapiens, 17.3%; in experiment [7], 4.17%; in experiment [8] it was 16.1%; in experiment [9], -6.87%.

On to `O=C(C1CCC1)N1CCn2c(COc3ncccn3)nnc2C1`, for which the Percent Effect is -7.65% in experiment [1]; 3.9% in [2]; -3.93% in experiment [4]; -5.36% in the experiment on Trypanosoma cruzi; -11.7% in [5]; 12.8% in experiment [6]. Moreover, the Percent Effect was 6.38% in the experiment listed under Homo sapiens, 0.526% in experiment [7], 5.13% in experiment [8] and -2.55% in [9].

On to `O=S(=O)(c1ccccc1Cl)N1CCc2nc(C3CCNCC3)ncc2C1`, for which the Percent Effect was -4.22% in experiment [1]; 1.33% in experiment [2]; 8.22% in experiment [4]; 3.75% with Trypanosoma cruzi; -1.33% in [5]; 12.2% in experiment [6]. Also, the Percent Effect is 34.8% in the experiment listed under Homo sapiens, 6.35% in [7], 12.5% in experiment [8] and -26.2% in experiment [9].

Turning to `CCn1cc(NC(=O)CCc2ccc3c(c2)OCCCO3)cn1`, the Percent Effect in experiment [1] is -5.48%; in [2], 15.6%; in experiment [4], 6.08%; in the experiment with Trypanosoma cruzi, 4.85%; in [5], -6.35%; in experiment [6], 2.28%. The Percent Effect in the experiment listed under Homo sapiens was 0.692%; in experiment [7], 6.86%; in experiment [8], 23.5%; in experiment [9] it was -12.8%.

With `CCSCCC(=O)NS(=O)(=O)c1ccc2c(c1)OCCO2`, the Percent Effect in [1] is -2%; in experiment [2] it was 10.3%; in [4], -9.92%; in the experiment with Trypanosoma cruzi, -1.97%; in [5], 1.23%; in [6], 4.69%. The Percent Effect is 9.19% in the experiment listed under Homo sapiens, 2.39% in experiment [7], 10.8% in [8] and -1.85% in experiment [9].

Take `Cn1cnc2c1CCN(CCS(=O)(=O)c1ccccc1)C2`: the Percent Effect is -3.11% in experiment [1]; 2.67% in experiment [2]; 3.94% in experiment [4]; 2.21% with Trypanosoma cruzi; -5.32% in [5]; 3.48% in experiment [6]. Further, the Percent Effect was 20.9% in the experiment listed under Homo sapiens, 0.526% in experiment [7], 5.13% in experiment [8] and -6.73% in experiment [9].

On to `CN(C)[C@@H]1CN(Cc2ccco2)C[C@@H]2CCCO[C@@H]21`, for which the Percent Effect in experiment [1] is -2.22%; in experiment [2] it was 6.49%; in experiment [4] it was -4.86%; in the experiment on Trypanosoma cruzi, -5.16%; in [5], -1.22%; in experiment [6] it was 9.27%. Also, the Percent Effect in the experiment listed under Homo sapiens is 3.2%; in experiment [7], -0.526%; in [8], 7.69%; in experiment [9], -3.13%.
